In the library only some 7.6% were active in any assay of this set; here they are far more common.
KCNH2 WT inh – blocks the wildtype human KCNH2 potassium channel. Q12809. U2OS, BacMam KCNH2, thallium flux FluxOr; stronger effect = lower value. activity change, % at 1.84 µM. 0.37% of 340,000 active. AID 720551;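 active means maximum activity change below -70%; inconclusive means maximum activity change between -70% and -50%; inactive means maximum activity change above -50%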; further: on the % scale 0 is the no-effect control and ±100 the full control effect
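U2OS cells transduced with wild-type KCNH2 virus are loaded with FluxOr dye for 45 min, and thallium flux is measured in kinetic reads before and after stimulation buffer. Rate constants are normalized to DMSO controls.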
KB-3-1 cytotox – KB-3-1 parental cell cytotoxicity. KB-3-1 viability, CellTiter-Glo ATP luminescence, 72 h. Potency, µM (highest dose often 46.1 µM), actives largely listed as cytotoxic. 1.4% of 400,000 active. AID 1347075; further: potency means the concentration at half of the fitted maximal effect; on the % scale 0 is the no-effect control and ±100 the full control effect; nearly all actives have a fitted effect of over 60% in size
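Parental KB-3-1 adenocarcinoma cells in phenol-red-free DMEM with 10% FBS were pin-treated with compounds at several concentrations, incubated 72 h at 37 °C, and viability read by CellTiter-Glo luminescence; concentration-effect curves were fitted after normalization.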
SW480 rerep – inducers of DNA re-replication in SW480 colon cancer cells; Potency, µM (highest dose often 46.1 µM), for the others: top-dose re-replication activation, usual class: activators; 1.8% of 340,000 active; SW480 DNA re-replication, Hoechst DNA content imaging, 48 h; AID 624297; further: potency means the concentration at half of the fitted maximal effect; % of control where 0% means no effect; nearly all actives have a fitted effect of over 55% in size
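DNA re-replication was detected as more nuclei of elevated Hoechst intensity after 48 hr exposure to compound (23 nL pinned per well of 250 cells).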
KB-V1 cytotox – KB-V1 MDR subline cytotoxicity. AID 1347076. KB-V1 MDR cells viability, CellTiter-Glo, 72 h. 3.4% of 400,000 active. Potency, µM (top dose mostly 46.1 µM), hits mostly cytotoxic; further: potency means the concentration at half of the fitted maximal effect; on the % scale 0 is the no-effect control and ±100 the full control effect; nearly all actives have a fitted effect of over 60% in size
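In this primary screen, KB-V1 cells overexpressing P-gp are incubated with library compounds (lowest to highest concentration) for 72 h at 37 degrees C before a luminescent ATP viability read.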
MCF10A rereplic – DNA re-replication induction in MCF 10a cells; MCF 10A DNA re-replication, Hoechst nuclear intensity, 48 h; Potency, µM (titrated, usually from 46.1 µM), for the others: at the highest dose activity, positive = re-replication, hits mostly activators; 2.9% of 350,000 active; further: potency means the concentration at half of the fitted maximal effect; % of control where 0% means no effect; nearly all actives have a fitted effect of over 50% in size
KCNH2 3.1 inh – blocks the human KCNH2 3.1 channel isoform; 0.95% of 340,000 active; U2OS KCNH2 3.1, thallium flux FluxOr; stronger effect = lower value; AID 720553; activity change, % (tested at about 1.8 µM);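 active means maximum activity change below -70%; inconclusive means maximum activity change from -70% to -50%; inactive means maximum activity change above -50%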;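 further: thallium influx rate constant from kinetic fluorescence after stimulation buffer; on the % scale 0 is the no-effect control and ±100 the full control effect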
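Steps: virus added to U2OS suspension (4 h, RT, dark); medium with 10% FBS added, cells plated, 37 C overnight; FluxOr/Red40 loading buffer 45 min RT; stimulation buffer, 2 min kinetic read; rate constant normalized.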
An asterisk follows results filed as active; i = inactive; ? = inconclusive; · = no result given; ! = not confirmed by another sample; [ ] = another dose, or the depositor's remark. Unless noted, the call rests on the fitted dose curve; in most records, active means well fitted curve in the direction sought with a large enough effect; inconclusive means small, poorly fitted or top-dose-only effect, or another doubt; inactive means no such curve, though single readings can be large; an effect the other way counts as inactive or inconclusive.

SMILES | KCNH2 WT inh | KB-3-1 cytotox | SW480 rerep | KB-V1 cytotox | MCF10A rereplic | KCNH2 3.1 inh
O=C(N/N=C\c1cccc(Cl)c1)c1n[nH]c2c1CCCC2 | -11 | i | -8% | i | ? | 1
Cc1cccn2c(=O)nc(SCC(=O)NC3CCCCC3)nc12 | 0 | i | -92% | i | -3% | -12
CCOC(=O)c1sc(NC(=O)CSc2n[nH]c(-c3ccncc3)n2)c(C#N)c1C | -1 | ? | -3% | i | 24% | -5
O=C(NCC(c1cccs1)N1CCOCC1)c1ccccc1NS(=O)(=O)c1ccc(Cl)cc1 (stereo not given) | -17 | ? | 0% | 12µM* | ? | -5
CN1CCN(C2CN(Cc3cn(Cc4ccc(Cl)cc4)nn3)S(=O)(=O)C2)CC1 (stereo not given) | · | i | · | i | · | ·
CC(C)c1nnc(NC(=O)c2nc(S(=O)(=O)Cc3ccccc3F)ncc2Cl)s1 | -21 | ? | 12% | i | 0.73µM* | 1
COc1ccc(C2CC(=O)c3sc(NC(C)=O)nc3C2)cc1 (stereo not given) | 10 | i | ? | ? | 5% | -6
COC(=O)CSc1cc(C(=O)c2nccn2C)c2ccccc2n1 | 0 | i | 15%[9.22 µM] | i | 7% | 3
N#Cc1c(Nc2cccc(F)c2)sc2c(O)cc(=O)[nH]c12 | -3 | ? | -1% | i | ? | 2
Cc1c(Cl)ccc(S(=O)(=O)Nc2cccnc2)c1Cl | -7 | i | 0% | i | 2% | 5
CCn1c(=O)cc(SCC(=O)NCc2cccnc2)c2ccccc21 | 1 | i | 1% | i | -9% | -1
O=C(Nc1nc2ccccc2s1)c1cnccn1 | -5 | i | 15µM* | i | 3.3µM* | -13
Cn1c(CN2CCCCC2)nc2cc(NC(=O)c3cccc(Br)c3)ccc21 | 7 | 18µM*! | 17% | ? | ? | -27
Cc1csc2nc(O)c(C(=O)NC3CCCCC3C)c(=O)n12 (stereo not given) | 0 | ? | -361% | ? | 17% | -7
CCOC(=O)N1CCN(S(=O)(=O)c2ccc3c(c2)SC(C)C(=O)N3)CC1 (stereo not given) | -22 | ? | -4% | 4.6µM* | -5% | -2
Cc1cccc(C(=O)NC(=S)Nc2ccc(N3CCOCC3)cc2)c1 | -5 | i | -2% | 18µM* | ? | 2
O=C(CN1CCC(n2nnc3cc(F)ccc32)CC1)N1CCc2ccccc2C1 | 2 | i | ? | ? | 5.2µM* | -6
COc1ccc(NC(C)C(=O)Nc2ccc(C(C)(C)C)cc2)cc1Cl (stereo not given) | -4 | i | 12% | i | 16µM* | -10
O=C(CSc1ccc(-c2ccccn2)nn1)NCc1ccc(F)cc1 | 6 | i | 1% | ? | 5% | 1
COc1ccc(CNC(=O)COc2ccc(S(=O)(=O)N3CCCCC3)cc2)cc1 | -131* | · | 5% | · | ? | -13
CCOc1ccc(N(C)S(=O)(=O)c2cc(-c3cc(C)no3)ccc2OC)cc1 | 28 | i | -36% | i | 10% | -8
O=C(COC(=O)CCCc1nc2ccccc2s1)Nc1ncc(Cl)cc1Cl | 4 | i | 3% | i | 0% | -3
CCc1ccccc1NC(=O)CN(C)C(=O)CSc1nc2cc(Cl)ccc2s1 | 0 | i | ? | 15µM* | -50% | -2
COc1ccc(S(=O)(=O)NCCc2sc(-c3cccnc3)nc2C)cc1OC | · | i | · | i | · | ·
O=C(CCc1ccccc1)NC(=S)Nc1cccc(C(=O)O)c1 | -10 | i | -2% | i | -1% | 10
SMILES | KCNH2 WT inh | KB-3-1 cytotox | SW480 rerep | KB-V1 cytotox | MCF10A rereplic | KCNH2 3.1 inh
Cc1ccccc1OCC(O)Cn1c2ccccc2c2ccccc21 (stereo not given) | -11 | i | 23µM* | 21µM* | -7% | -9
COc1ccc(C(=O)c2ccc(Br)cc2)c2ccccc12 | -3 | ? | -2% | 18µM* | 7.3µM* | -6
COC(=O)Cn1c(=NC(=O)c2nc3ccccc3s2)sc2cc(S(N)(=O)=O)ccc21 | 2 | ? | -12% | i | ? | -22
N#CC1=C(N)Oc2cc3c(cc2C1c1ccc(Cl)cc1)OCO3 (stereo not given) | -11 | i | 6% | i | 53% | -11
CC(=O)c1cc(C#N)c(SCc2ccccc2C#N)nc1C | -4 | 16µM* | ? | 10µM* | ? | -4
COc1ccc(CC(=O)NNC(=O)c2nn(Cc3ccccc3)c(=O)c3ccccc23)cc1OC | -2 | i | -4% | i | 7% | -4
Cc1ccc(C)c(NC(NC(=O)c2ccccn2)C(Cl)(Cl)Cl)c1 (stereo not given) | 2 | i | ? | i | 24% | 2
COc1ccc(C)cc1NS(=O)(=O)c1ccc2c(c1)oc(=O)n2C | -10 | i | 18% | i | 2% | 0
Cc1cccc(NC(=O)C2CCC(CNC(=O)[C@@H]3Cc4ccccc4CN3)CC2)c1 (stereo not given in full) | 18 | i | 21% | i | 3% | 45
C[N+]1(CC(=O)c2ccc(Oc3ccc(C(=O)C[N+]4(C)CCOCC4)cc3)cc2)CCOCC1 | · | i | · | i | · | ·
O=C(Nc1nnc(S(=O)(=O)N2CCCC2)s1)c1ccccc1Cl | 18 | i | -18% | i | 2% | 4
Cc1onc(-c2ccccc2)c1C(=O)Nc1sc2c(c1C#N)CCC2 | 5 | ? | ? | 4.6µM* | ? | -15
Cc1ccc(Cl)cc1N1CCN(CCCNC(=O)c2ccc3nc(N4CCCCC4)sc3c2)CC1 | · | ? | · | 16µM* | · | ·
Cc1ccc(S(=O)(=O)N2CCN(C(=O)COC(=O)c3ccc(Cl)nc3)CC2)c(C)c1 | -162* | i | -11% | i | -4% | -18
COc1ccc(NC(=O)C(NC(=O)OC(C)(C)C)C(C)OCc2ccccc2)cc1 (stereo not given) | 9 | i | -1% | 4.1µM* | 6% | -12
CC(=O)c1sc(NC(=O)CCS(=O)(=O)c2ccc(C)cc2)nc1C | -4 | i | ? | ? | ? | -4
COc1cc2nc(SCc3cccc(Cl)c3)n3nc(CCn4nc(C)cc4C)nc3c2cc1OC | · | i | · | i | · | ·
CCSc1nc(-c2ccccc2)c(C#N)c(=O)[nH]1 | 27 | i | 20% | i | 7.3µM* | 8
Cc1oc(-c2ccccc2F)nc1CS(=O)(=O)CC(=O)N1CCN(c2ccc(Cl)cc2)CC1 | · | 16µM* | · | i | · | ·
